Experimental data as given in PubChem BioAssay (NCATS).
Values without a mark were called inactive. Records with an inconclusive call do not appear. A call without a number means that no potency is given here. Active and inactive are the calls of the source. Unless noted, calls follow the shape of the dose curve; as a rule, active = well fitted curve in the direction sought with a large enough effect; inconclusive = small, poorly fitted or top-dose-only effect, or another doubt; inactive = no such curve, though single readings can be large; an effect the other way counts as inactive or inconclusive.

Columns and labels:
[1] = P-glycoprotein substrates identified in KB-8-5-11 adenocarcinoma cell line, qHTS therapeutic library screen (AID 1346987); also: nearly all actives have a fitted effect of over 65% in size; also: potency is read from the fitted curve at half-maximal effect; as to activity change, negative = cytotoxicity: series mostly up to about 44 µM
Summary of the method: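 Steps: plate 500 KB-8-5-11 cells/well in DMEM + 10% FCS (colchicine removed); pin compounds in dose-response; incubate 72 h, 37 degree C, 5% CO2; add CellTiter-Glo, 5 min; read luminescence.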

[2] = NS1 protein of Zika virus - qHTS assay to identify small molecule inhibitors in human HEK 293 cells (AID 1347053); also: series mostly up to about 46 µM; nearly all actives have a fitted effect of over 55% in size
Summary of the method: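 HEK 293 cells pretreated with compound for 1 h, then infected with ZIKV MR766 (MOI 0.5) for 24 h at 37 C. NS1 detected by TR-FRET with two anti-NS1 antibodies; normalized to uninfected (0%) and infected (100%) wells.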

[3] = qHTS of pediatric cancer cell lines to identify multiple opportunities for drug repurposing: Primary screen for TC32 cells (AID 1347089); also: nearly all actives have a fitted effect of over 60% in size
Summary of the method: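 Luminescent ATP read-out (CellTiter-Glo) of metabolically active TC32 cells after 48 h exposure. Concentration-response curves came from 11-point (MIPE, 0.78 nM–46 µM) or 8-point (NPC, 0.59 nM–46 µM) primary titrations; follow-up used 11 points.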

[4] = qHTS assay for small molecule activators of the p53 signaling pathway (AID 651743; active = well fitted activation curve with a large enough effect in the signal ratio, not every such curve was filed as active; the % refers to the signal ratio; also: series mostly up to about 92 µM); details: HCT-116 p53RE-bla, beta-lactamase FRET ratio, 16 h; stronger effect = higher value
Summary of the method: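 p53RE-bla HCT-116 cells carrying a beta-lactamase reporter under p53 response elements were exposed to compounds for 16 hours at 37 C. Reporter activity read as fluorescence after 2 hours at room temperature with LiveBLAzer B/G FRET substrate.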

[5] = qHTS assay for small molecule activators of the nuclear factor-kappa B (NF-kB) signaling pathway (AID 651749; active = well fitted activation curve with a large enough effect in the signal ratio; the % refers to the signal ratio; also: series mostly up to about 77 µM); details: NF-kB-bla ME-180 cells, beta-lactamase FRET ratio, 16 h; stronger effect = higher value
Summary of the method: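 NF-kB-bla ME-180 cells carrying a beta-lactamase reporter under an NF-kB response element, 2,000 cells/well, exposed to compound for 16 hr at 37C; FRET-based beta-lactamase fluorescence read-out of pathway activation.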

[6] = molecular target: Tumor necrosis factor (Homo sapiens) (UniProt P01375); assay: qHTS assay to identify small molecules that stimulate Tumor Necrosis Factor-alpha (TNF-alpha) secretion (AID 651757; active = well fitted curve in the direction sought with a large enough effect in the signal ratio; the % refers to the signal ratio)
Chain of Tumor necrosis factor (Homo sapiens) (P01375 whole entry, looked up): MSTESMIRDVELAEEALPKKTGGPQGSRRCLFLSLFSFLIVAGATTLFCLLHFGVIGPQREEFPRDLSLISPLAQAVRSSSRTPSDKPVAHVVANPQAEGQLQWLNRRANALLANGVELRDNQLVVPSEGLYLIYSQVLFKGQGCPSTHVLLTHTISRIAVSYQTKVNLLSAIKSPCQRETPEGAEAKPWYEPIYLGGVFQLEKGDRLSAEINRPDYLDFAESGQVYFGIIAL
Summary of the method: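 Read-out is HTRF, a TR-FRET sandwich of cryptate- and XL665-labeled anti-TNF-alpha antibodies detecting cytokine secreted by THP-1 cells. Cells had been incubated with test compounds at 37 C for 17 hrs beforehand.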

[7] = qHTS assay for environmental chemicals that activate the Aryl hydrocarbon Receptor (AhR) signaling pathway (AID 651777); details: 1A2-DRE human hepatoma cells, luciferase, 24 h; activation: stronger effect = higher value; also: nearly all actives have a fitted effect of over 15% in size
Summary of the method: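 Induction of CYP1A2 transcription through AhR is detected by luciferase in 1A2-DRE hepatoma cells. Compounds or DMSO act for 24 hr at 37 C before a 30 min One-Glo step at room temperature.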

[8] = molecular target: Peroxisome proliferator-activated receptor alpha (Homo sapiens) (UniProt Q07869); assay: qHTS assay for small molecule agonists of the peroxisome proliferator-activated receptor alpha (PPARalpha) signaling pathway (AID 651778); details: PathHunter PPARalpha complementation, chemiluminescence, 6 h; stronger effect = higher value
Chain of Peroxisome proliferator-activated receptor alpha (Homo sapiens) (Q07869 whole entry, looked up, the tested form may be a part): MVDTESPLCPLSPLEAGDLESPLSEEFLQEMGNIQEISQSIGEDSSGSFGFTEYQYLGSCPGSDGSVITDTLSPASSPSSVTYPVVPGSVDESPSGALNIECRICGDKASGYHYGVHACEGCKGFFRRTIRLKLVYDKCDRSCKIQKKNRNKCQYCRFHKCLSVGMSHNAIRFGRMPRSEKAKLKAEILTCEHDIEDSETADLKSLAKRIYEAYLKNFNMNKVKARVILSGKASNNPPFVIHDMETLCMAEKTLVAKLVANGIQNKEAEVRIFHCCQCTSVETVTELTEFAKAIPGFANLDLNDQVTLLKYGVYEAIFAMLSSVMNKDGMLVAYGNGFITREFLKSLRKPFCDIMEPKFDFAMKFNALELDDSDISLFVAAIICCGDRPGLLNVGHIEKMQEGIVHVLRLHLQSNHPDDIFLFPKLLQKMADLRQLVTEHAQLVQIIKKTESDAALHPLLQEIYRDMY
Summary of the method: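 Enzyme-fragment complementation assay in which ligand-bound PPARalpha translocates and forms an active enzyme that generates chemiluminescence. Cells were plated overnight, exposed to compound for 6 hr at 37 C, and then given detection reagent for 60 min at room temperature.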

[9] = molecular target: Nuclear receptor ROR-gamma (Homo sapiens) (UniProt P51449); assay: qHTS assay for small molecule antagonists of the retinoid-related orphan receptor gamma (ROR-gamma) signaling pathway (AID 651802);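 also: luciferase reporter luminescence driven by ROR response element; series mostly up to about 92 µM; nearly all actives have a fitted effect of over 60% in size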
Chain of Nuclear receptor ROR-gamma (Homo sapiens) (P51449 whole entry, looked up): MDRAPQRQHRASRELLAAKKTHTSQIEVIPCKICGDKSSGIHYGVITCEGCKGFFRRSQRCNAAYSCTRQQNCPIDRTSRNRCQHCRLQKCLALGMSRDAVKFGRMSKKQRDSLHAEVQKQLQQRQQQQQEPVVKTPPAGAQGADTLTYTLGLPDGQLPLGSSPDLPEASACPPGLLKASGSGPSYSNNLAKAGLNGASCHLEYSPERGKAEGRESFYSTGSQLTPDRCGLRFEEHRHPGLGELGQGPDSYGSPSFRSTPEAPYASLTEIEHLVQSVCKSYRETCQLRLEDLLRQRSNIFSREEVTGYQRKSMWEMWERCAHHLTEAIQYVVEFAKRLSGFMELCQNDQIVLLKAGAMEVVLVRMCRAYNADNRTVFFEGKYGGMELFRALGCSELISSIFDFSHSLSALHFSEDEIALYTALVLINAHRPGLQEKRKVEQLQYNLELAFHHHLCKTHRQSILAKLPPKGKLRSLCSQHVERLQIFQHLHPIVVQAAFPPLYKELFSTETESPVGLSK
Summary of the method: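 CHO, TET-inducible ROR + RORE-LUC reporter, 1536-well qHTS. Compound pinned, doxycycline added, 16hr 37C/5% CO2. ONE-Glo, 30 min RT, luminescence; signal drop scored as antagonism.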

[10] = qHTS assay for small molecule agonists of the antioxidant response element (ARE) signaling pathway measured by Nrf2-dependant transcriptional activity (AID 720636; active = well fitted curve in the direction sought with a large enough effect in the repeat runs; an effect the other way counts as inactive or inconclusive;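 also: HepG2 cells with an ARE-driven luciferase reporter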)
Summary of the method: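 We exposed ARE-luc HepG2 cells, seeded in assay medium with 1% dialyzed FBS and allowed 6 hr to adhere, to test compounds overnight (16 hr, 37 C) before measuring luciferase with ONE-Glo.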

[11] = qHTS assay for small molecule antagonists of the retinoid-related orphan receptor gamma (ROR-gamma) signaling pathway - cell viability counter screen (AID 720652; active = well fitted curve in the direction sought with a large enough effect in the repeat runs; an effect the other way counts as inactive or inconclusive;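 also: series mostly up to about 92 µM; compound exposure lasted 16 hr before ATP read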)
Summary of the method: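 Luminescence from CellTiter-Glo after 30 min at room temperature reported cellular ATP as the cytotoxicity measure. Cells were the CHO reporter line with doxycycline-induced ROR-gamma expression, exposed to compound for 16 hr at 37 C.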

[12] = qHTS assay for small molecule agonists of the antioxidant response element (ARE) signaling pathway measured by Nrf2-dependant transcriptional activity - cell viability counter screen (AID 720653; active = well fitted curve in the direction sought with a large enough effect in the repeat runs; an effect the other way counts as inactive or inconclusive); details: ARE-bla HepG2 viability, CellTiter-Glo ATP luminescence, 16 h; stronger effect = lower value
Summary of the method: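 ARE-bla HepG2 cells treated with compounds for 16 h at 37C; this counter screen measures viability as intracellular ATP by CellTiter-Glo luminescence after 30 min at room temperature.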

[13] = qHTS assay for cell viability of HEK293 cells (AID 743288); details: ATP luminescence (CellTiter-Glo), 18 h, stronger effect = lower value; also: nearly all actives have a fitted effect of over 50% in size
Summary of the method: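 Total intracellular ATP, measured with a luciferase-coupled reagent, indicates the number of viable HEK293 cells. Exposure to test chemicals lasts 18 h at 37 C in 1,536-well format at 2,000 cells/well.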

[14] = qHTS assay for cell viability of the p53RE-bla HCT-116 cell line (AID 743292); also: nearly all actives have a fitted effect of over 55% in size
Summary of the method: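 In this qHTS counter-screen, metabolically competent p53RE-bla HCT-116 cells were counted via their ATP content. Compounds were applied for 16 h at 37 C and luciferase-coupled luminescence was measured.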

[15] = qHTS Assay for Identifying Gametocytocidal Compounds (AID 743244);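 also: actives lower the fluorescent signal which means gametocytes are killed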; details: P. falciparum 3D7 stage III-V gametocytes, alamarBlue, 72 h; max response: stronger effect = lower value
Summary of the method: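 Fluorescence at Ex 525/Em 598 nm, recorded 24 h after alamarBlue addition, reports residual metabolic activity of 3D7 gametocytes (stages III–V) following 72 h compound exposure at 37 °C, 5% CO2.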

Structure (SMILES): CC(C)[N+]1(C)C2CCC1CC(OC(=O)C(CO)c1ccccc1)C2 (centres undefined)
- Potency [1]: inactive

Structure (SMILES): C[C@@]12CC[C@@H]3[C@@](CC[C@H]4[C@@]3(C)CCC[C@@]4(C)C(=O)O)(CC1=O)C2
- Potency [1]: inactive

Structure (SMILES): C=CC(=O)Nc1cc(Nc2ncc(Cl)c(-c3c[nH]c4ccccc34)n2)c(OC)cc1N(C)CCN(C)C
- Potency [1]: 5170 nM (active)

Structure (SMILES): C[C@@]12C[C@]3(O)O[C@H](O1)[C@]1(COC(=O)c4ccccc4)[C@H]3C[C@@]12O[C@@H]1O[C@H](CO)[C@@H](O)[C@H](O)[C@H]1O
- Potency [1]: inactive

Structure (SMILES): C[C@@]1(O)[C@H](O)[C@@H](CO)O[C@H]1n1ccc(N)nc1=O
- Potency [1]: inactive

Structure (SMILES): CCOCCOC(=O)/C=C/c1ccc(OC)cc1
- Potency [2]: inactive
- outcome [3]: inactive

Structure (SMILES): C=C(CO)C12OC1C1(C)C(=CC2=O)C(O)C(O)CC1C (centres undefined)
- Potency [1]: inactive

Structure (SMILES): CC(=O)OC1C(O)CC2(C)C(CCC(C)C23Cc2c(O)cc(CO)c(C=O)c2O3)C1(C)C (centres undefined)
- Potency [1]: inactive

Structure (SMILES): C=CC(=O)Nc1cccc(CN2C(=O)N(c3c(Cl)c(OC)cc(OC)c3Cl)Cc3cnc(NCCCCN(CC)CC)nc32)c1
- Potency [1]: inactive

Structure (SMILES): COc1cc2c(cc1O)CC[C@H]1[C@@H]2CC[C@]2(C)[C@H](O)CC[C@@H]12
- Potency [1]: 1300 nM (active)

Structure (SMILES): CC(=O)O[C@@H]1CC(C)=C2[C@H]1[C@H](C)CC[C@H]2/C=C(\C)C(=O)O
- activation [4]: -5.82%
- activation [5]: 0.932%
- outcome [6]: inactive
- activation [7]: -0.287%
- max response [8]: -0.232%
- outcome [9]: inactive
- outcome [10]: inactive
- outcome [11]: inactive
- max response [12]: -16.1%
- max response [13]: -5.49%
- outcome [14]: inactive
- Potency [1]: inactive

Structure (SMILES): CC1OC(OCC2OC(OC3CCC4(C)C(CCC5(C)C4CC=C4C6CC(C)(C)CCC6(C(=O)OC6OC(CO)C(O)C(O)C6O)CCC45C)C3(C)CO)C(O)C(O)C2O)C(O)C(O)C1O (centres undefined)
- outcome [1]: inactive [at 9.29 µM]

Structure (SMILES): COc1ccc(CC2C(=O)NC(C)C(=O)N(C)C3Cc4ccc(cc4)Oc4cc(ccc4OC4OC(CO)C(O)C(O)C4O)CC(C(=O)NC(C)C(=O)NC(C)C(=O)N2C)N(C)C3=O)cc1 (centres undefined)
- activity change, negative = cytotoxicity [1]: -5.43% [at 9.29 µM]

Structure (SMILES): CCC(C(=O)O)c1ccc(N2Cc3ccccc3C2=O)cc1 (centres undefined)
- Potency [2]: inactive
- outcome [3]: inactive

Structure (SMILES): CC(NC(=O)CCc1nc2ccccc2c(=O)[nH]1)c1ccccc1 (centres undefined)
- Potency [1]: inactive

Structure (SMILES): C=CC1C(OC2OC(CO)C(O)C(O)C2O)OC=C2C(=O)N3C(C(=O)O)Cc4c([nH]c5ccccc45)C3CC21 (centres undefined)
- Potency [1]: inactive

Structure (SMILES): CC(=O)OC12COC1CC(O)C1(C)C(=O)C(O)C3=C(C)C(OC(=O)C(O)C(NC(=O)OC(C)(C)C)c4ccccc4)CC(O)(C(OC(=O)c4ccccc4)C21)C3(C)C (centres undefined)
- Potency [1]: 164 nM (active)

Structure (SMILES): Cc1cc(NC(=O)Nc2ccc(F)c(F)c2)n(-c2ccccc2)n1
- Potency [1]: inactive

Structure (SMILES): CC(c1ncncc1F)C(O)(Cn1cncn1)c1ccc(F)cc1F (centres undefined)
- Potency [1]: inactive

Structure (SMILES): O=C(O)CC(=O)OC[C@H]1O[C@@H](Oc2ccc3c(c2)OC[C@H]2c4cc5c(cc4O[C@@H]32)OCO5)[C@H](O)[C@@H](O)[C@@H]1O
- Potency [1]: inactive

Structure (SMILES): CC1=C(C)C(=O)OC(C(C)C2CCC3C4CC=C5CC(OC6OC(COC7OC(CO)C(O)C(O)C7O)C(O)C(O)C6O)CC(O)C5(C)C4CCC23C)C1 (centres undefined)
- Potency [1]: inactive

Structure (SMILES): O=C(O)c1ccccc1NCCc1ccccc1
- Potency [2]: inactive
- outcome [3]: inactive

Structure (SMILES): CN(C)c1ccc2c(c1)OC(N)=C(C#N)C2c1cccc(C(F)(F)F)c1 (centres undefined)
- Potency [1]: 326 nM (active)

Structure (SMILES): CC(C)[C@@H]1C(=O)N(S(C)(=O)=O)[C@@H]2CCN(C(=O)/C=C/CN3CCCCC3)[C@H]21
- Potency [1]: inactive

Structure (SMILES): c1ccc(N2CCN(CCc3nn[nH]n3)CC2)cc1
- Potency [1]: inactive

Structure (SMILES): OC/C=C/C=C/[C@H]1Cc2cc(O)cc(O)c2O1
- Potency [1]: inactive

Structure (SMILES): O=C(O)c1c(O)c(-c2ccccc2)nc2ccccc12
- Potency [2]: inactive
- outcome [3]: inactive

Structure (SMILES): C[C@@H]1CN(Cc2ccccc2)C[C@H]1c1nc2c(cnn2C2CCOCC2)c(=O)[nH]1
- Potency [1]: inactive

Structure (SMILES): O=C(C(c1ccccc1)c1ccccc1)N1CCN(CC(O)COc2cccc3ncccc23)CC1 (centres undefined)
- Potency [1]: inactive

Structure (SMILES): O=S(=O)(NCC1CC1)c1ccc(Nc2nccc(N3CCCc4cc(O)ccc43)n2)cc1
- Potency [1]: 9200 nM (active)

Structure (SMILES): CC(=O)O[C@H]1C(=O)[C@@]2(C)[C@H]([C@H](OC(=O)c3ccccc3)[C@]3(O)C[C@H](OC(=O)[C@H](O)[C@@H](NC(=O)c4ccccc4)c4ccccc4)C(C)=C1C3(C)C)[C@]1(OC(C)=O)CO[C@@H]1C[C@@H]2O
- activation [4]: 23.6%
- activation [5]: 4.74%
- activation [7]: 0.595%
- max response [8]: -1.23%
- outcome [10]: inactive
- max response [12]: -7.37%
- max response [15]: -7.34%
- max response [13]: -10.4%
- outcome [14]: inactive
